Screens as filed in PubChem BioAssay.
This is one part of a sample in which hits are shown more often than they occur.
TbPYK inhibitor: blocks Trypanosoma brucei pyruvate kinase | Q57TT1 | TbPYK enzyme, Kinase-Glo Plus ATP luminescence, 45 min | Potency, µM (doses to about 76.8 µM), inactives show at the highest dose activity, negative = inhibition, most hits filed as inhibitors | 410,000 tested, 0.12% active | AID 624173; note: potency is the fitted concentration of half-maximal effect; % is set by controls: 0 for no effect and ±100 for the full control effect; nearly all actives have a fitted effect of over 50% in size
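In this concentration-response screen, enzyme-free wells defined baseline while DMSO plates tracked drift. Each reaction combined TbPYK, substrate, compound and 130 uM ADP for 45 min at room temperature. Kinase-Glo Plus luminescence gave the signal.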
FBPA Giardia inh: blocks Giardia fructose-bisphosphate aldolase activity. A8B2U2. purified Giardia FBPA. Potency, µM (top dose mostly 59.6 µM), without a hit: top-dose activity, negative = inhibition, actives largely listed as inhibitors. 290,000 tested, 0.71% active. AID 2451; note: potency is the fitted concentration of half-maximal effect; % is set by controls: 0 for no effect and ±100 for the full control effect; nearly all actives have a fitted effect of over 55% in size
Target sequence (A8B2U2 whole entry, looked up): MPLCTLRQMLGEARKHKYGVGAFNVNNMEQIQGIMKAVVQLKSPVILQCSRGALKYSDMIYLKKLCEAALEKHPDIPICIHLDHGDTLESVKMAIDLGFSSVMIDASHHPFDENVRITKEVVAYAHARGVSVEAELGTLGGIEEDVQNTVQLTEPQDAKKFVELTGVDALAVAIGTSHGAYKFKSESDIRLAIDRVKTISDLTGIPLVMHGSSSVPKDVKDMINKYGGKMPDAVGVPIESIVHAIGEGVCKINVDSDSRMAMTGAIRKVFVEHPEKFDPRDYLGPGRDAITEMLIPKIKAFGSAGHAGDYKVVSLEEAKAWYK
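Giardia FBPA (40 nM reagent) was preincubated 10 min at RT with compound (up to 57.5 uM final), then substrate plus GAPDH/TPI/NAD/arsenate coupling system with diaphorase/resazurin was added; resorufin fluorescence (525/598 nm) was read after 20 min.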
Cycloheximide cs: affects cycloheximide protein synthesis inhibition readout, counter-screen. cell reporter, cycloheximide protein synthesis inhibition counterscreen. max response, %. 300,000 tested, 12% active; in the data active = max response mostly above about 13%, no sharp cut-off; inactive = mostly below about 14%; note: read at 38.3 µM for the half of the compounds with a filed dose; 0% is about no effect
Shiga inhibitor: Shiga toxin inhibition | Vero cells, Shiga toxin protein synthesis inhibition reporter | inhibition, % at 38.7 µM | 290,000 tested, 9.2% active; in the data active = inhibition mostly above about 28%, no sharp cut-off; inactive = mostly below about 43%; note: 0% is about no effect
Sm TGR inh: inhibitors of Schistosoma mansoni thioredoxin glutathione reductase; Q962Y6; purified TGR, DTNB reduction, TNB absorbance 405 nm; Potency, µM (titrated, usually from 114 µM), for the others: at the top dose activity change, negative = inhibition, usual class: inhibitors; 360,000 tested, 3% active; note: potency is the fitted concentration of half-maximal effect; % is set by controls: 0 for no effect and ±100 for the full control effect; nearly all actives have a fitted effect of over 60% in size
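Kinetic colorimetric format: TGR-catalysed, NADPH-driven DTNB reduction monitored via TNB absorbance. Enzyme dispensed at 20 nM; compound exposure 15 min at room temperature before reaction start.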
LmPK inhibitor: LmPK (Leishmania mexicana) enzyme inhibition. purified LmPK, Kinase-Glo ATP luminescence, 1 h. 290,000 tested, 0.37% active. Potency, µM (highest dose often 57.5 µM), for inactives: at the top dose activity change, negative = inhibition, usual class: inhibitors. Q27686; note: potency is the fitted concentration of half-maximal effect; % is set by controls: 0 for no effect and ±100 for the full control effect
Target sequence (Q27686 whole entry, looked up): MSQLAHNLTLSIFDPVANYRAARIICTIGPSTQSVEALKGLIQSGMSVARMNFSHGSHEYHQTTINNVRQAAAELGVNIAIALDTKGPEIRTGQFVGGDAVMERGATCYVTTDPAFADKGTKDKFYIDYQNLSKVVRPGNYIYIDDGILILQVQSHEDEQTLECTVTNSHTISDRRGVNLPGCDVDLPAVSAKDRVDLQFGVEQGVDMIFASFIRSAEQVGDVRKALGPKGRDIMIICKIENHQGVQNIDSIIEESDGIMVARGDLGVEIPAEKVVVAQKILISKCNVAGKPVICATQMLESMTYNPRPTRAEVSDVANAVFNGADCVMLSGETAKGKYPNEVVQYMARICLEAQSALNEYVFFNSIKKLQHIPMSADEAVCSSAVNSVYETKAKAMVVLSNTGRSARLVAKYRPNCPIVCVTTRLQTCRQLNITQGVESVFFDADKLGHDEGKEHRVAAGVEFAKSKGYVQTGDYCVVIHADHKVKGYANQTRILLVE
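Pyruvate kinase activity monitored as ATP production (luciferase luminescence). Conditions: 0.1 nM enzyme, 0.5 mM PEP, 0.1 mM ADP, 1 h, RT; normalized against uninhibited and no-enzyme wells.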
Starred values were filed as active, the others as inactive; ? = inconclusive; / = not tested or not shown; [ ] = another dose, or the depositor's remark. Unless noted, calls come from the whole dose curve; as a rule, active = well fitted curve in the direction sought with a large enough effect; inconclusive = small, poorly fitted or top-dose-only effect, or another doubt; inactive = no such curve, though single readings can be large; an effect the other way counts as inactive or inconclusive.

SMILES | TbPYK inhibitor | FBPA Giardia inh | Cycloheximide cs | Shiga inhibitor | Sm TGR inh | LmPK inhibitor
CCOC(=O)NC(=S)Nc1ccc(C(C)(C)C)cc1Br | -2.8% | -1.2% | 22.2* | 24.9 | -11.2% | 1.7%
CC(C)n1c(/C=C/c2ccccc2)nc2ccccc21 | -6.7% | -7.7% | 29.9* | 78.9* | -4.2% | -5.6%
CCc1nn(CC(=O)NCCCOC)c(=O)c2cc3ccccc3n12 | -0.7% | / | / | / | 13.0% | /
O=C(O)Cc1ccc(NS(=O)(=O)c2ccc3c(c2)OCCO3)cc1 | -6.9% | / | / | / | / | /
COc1ccc(C(C)(NC(C)=O)c2nc(-c3ccc(F)c(Cl)c3)cs2)cc1 (stereo not drawn) | 2.9% | / | / | / | / | /
CSCCC(NC(=O)c1ccco1)C(=O)Nc1ccc(C)cn1 (stereo not drawn) | -5.6% | / | / | / | 2.2% | /
C/C(=N\Nc1nncc2ccccc12)c1ccc(C(C)(C)C)cc1 | 1.3% | 2.7% | 41.9* | 97.5* | 10.7% | -3.1%
Brc1ccc(-c2nnc(Cc3ccccc3)o2)cc1 | 7.3% | 5.1% | 57.8* | 80.6* | 0.3% | -1.5%
O=C(NC(c1ccc(F)cc1)c1ccc2ccccc2n1)C1CCN(CCOc2ccc(Cl)cc2)CC1 (stereo not drawn) | -0.8% | / | / | / | / | /
CC(=O)c1cccc(NC(=O)c2oc(=O)c3ccccc3c2-c2ccccc2)c1 | 1.4% | / | / | / | 7.2% | /
COc1cc2c(cc1OC)[C@@H](Cc1cc(OC)c(OC)c(OC)c1)[N@+](C)(CCCOC(=O)CC/C=C/CCC(=O)OCCC[N@+]1(C)CCc3cc(OC)c(OC)cc3[C@H]1Cc1cc(OC)c(OC)c(OC)c1)CC2 | -1.0% | / | / | / | / | /
O=C(Nc1nc(-c2ccccc2)cs1)C1CCCCN1S(=O)(=O)c1ccccc1 (stereo not drawn) | -6.0% | -12.5% | 7.7 | -12.9 | -13.0% | 0.2%
CC1=CC(=O)C=C(C)C1=NOC(=O)/C=C\c1ccccc1 | 2.4% | ? | -4.2 | -2.5 | -11.8% | -0.5%
CCc1ccc(OCc2ccc(C(=O)OC)o2)cc1 | 1.3% | 8.6% | 67.4* | 153.7* | -3.4% | -3.5%
Cc1sc(N/N=C/c2cccs2)nc1-c1ccccc1 | -25.9% | -1.8% | 43.5* | 84.0* | 0.4% | -2.6%
O=C(CCCSc1nc2ccccc2s1)NCc1ccc2c(c1)OCO2 | -10.7% | -0.8% | 17.0* | -19.1 | 6.0% | -3.4%
CC(=O)OCC1(C)CN(c2ccccc2)NC1=O (stereo not drawn) | -9.8% | ? | 10.4 | 4.7 | 7.94µM* | -20.6%
CC(C)c1cccc2nc3c(c(C(C)(C)C)c12)Cn1c-3cccc1=O | / | -12.0% | / | / | / | /
CSc1nnc2c(n1)OC(c1cccc(O)c1Cl)Nc1ccccc1-2 (stereo not drawn) | 2.2% | / | / | / | -12.7% | /
COc1ccc(C2=C(C(C)=O)Sc3nnc(-c4ccccc4)n3N2C(C)=O)cc1 | -6.9% | / | / | / | -0.7% | /
COc1ccc(-c2cc3ncc(C(C)=O)c(C)n3n2)cc1 | 7.3% | 0.8% | 27.8* | 68.3* | 2.1%[57.1 µM] | -11.6%
CC(=O)N1CCCN(C(=O)c2cc(COc3c(F)cccc3F)on2)CC1 | 5.0% | / | 3.7 | 12.2 | 0.7% | -3.6%
CCOc1ccc(NC(=O)c2c(NCc3cccs3)sc3c2CCC(C)C3)cc1 (stereo not drawn) | -10.5% | / | / | / | -9.7% | /
Oc1c(Br)cc(Br)cc1CNc1cccc2cccnc12 | -6.9% | ? | -5.6 | -12.5 | 1.78µM* | 0.0%
CCN(CC)c1ccc(/C=N/NC(=O)C2CC2)cc1 | 0.1% | -4.5% | 47.8* | 80.5* | -7.0% | 8.7%
SMILES | TbPYK inhibitor | FBPA Giardia inh | Cycloheximide cs | Shiga inhibitor | Sm TGR inh | LmPK inhibitor
COc1ccc(N(Cc2ccccc2)C(=O)c2nc(S(C)(=O)=O)ncc2Cl)cc1 | -5.3% | / | / | / | 5.62µM* | /
CCC(C)c1ccc(OCc2ccc(C(=O)OC)o2)cc1 (stereo not drawn) | -1.3% | 3.3% | 101.3* | 148.8* | 17.8% | -2.1%
Cc1ccc(-n2ncc3c(NCCCc4ccccc4)ncnc32)cc1 | 0.4% | / | / | / | 11.3% | /
CCOC(=O)Cc1csc(SCC(=O)NC2CCS(=O)(=O)C2)n1 (stereo not drawn) | -7.4% | / | / | / | -13.5% | /
COc1cccc(NC(=O)CN2CCc3ccccc3C2)c1 | -3.7% | 3.7% | 17.3* | 24.0 | -18.8% | -4.4%
Cc1ccc(C(=O)CC(=O)c2ccccc2C)c(O)c1 | -16.2% | -18.9% | 20.3* | 39.0 | 7.4% | -0.5%
CCOC(=O)N1CCN(C(=O)CSCC(=O)Nc2nc(-c3ccccc3)cs2)CC1 | -6.0% | 0.0% | -2.4 | 30.1* | -8.9% | 1.4%
COC(=O)CN1C(=O)C(C)(C)Oc2ccc(C(=O)Nc3ccccc3F)cc21 | 4.3% | 14.4% | 14.2 | 6.4 | -1.2% | -6.2%
COc1ccccc1/C=C/C=C1\Oc2c(ccc(O)c2CN(C)C)C1=O | -2.6% | -0.2% | 13.5* | 28.5 | ? | -2.5%
COc1ccc(CNc2oc(-c3ccc(COc4ccc(OC)cc4)o3)nc2C#N)cc1 | 5.7% | / | / | / | 0.7% | /
C(=N\Nc1ccc(-n2ccnc2)nn1)/c1ccccc1 | 2.4% | 7.4% | -0.5 | 24.3 | -1.3% | 0.1%
Cc1cc(=O)n2[nH]c(-c3ccccc3)cc2n1 | -2.1% | -8.4% | 19.7 | 65.7* | 0.4% | -1.3%
Cn1c(/C=C/c2ccc(Br)cc2)nc2ccccc2c1=O | 2.1% | 7.9% | 29.9* | 20.2 | 5.3% | -8.1%
CCOc1ccc(N2C(=O)CC(NCCc3ccc(S(N)(=O)=O)cc3)C2=O)cc1 (stereo not drawn) | -0.3% | -7.2% | 2.9 | 18.7 | -9.7% | -1.6%
Cc1nc(-c2ccccc2)sc1C(N)=O | 3.5% | 2.2% | 15.3 | 0.0 | -23.4% | -4.4%
NC(=O)C1CCN(C(=O)c2ccc3ccccc3c2)CC1 | -5.1% | -6.9% | 17.2* | 32.7* | -3.2% | 0.0%
CC(=O)Nc1ccc(S(=O)(=O)Nc2cccc(-c3cn4c(n3)SCC4)c2)cc1 | -0.6% | -0.7% | -2.6 | -4.1 | 4.0% | 3.8%[11.5 µM]
Cc1ccc(C(=O)N/N=C\c2ccc(OC(=O)c3cccs3)cc2)cn1 | 7.0% | 2.6% | -1.8 | -15.5 | 7.1% | -3.6%
CC[C@@H](O)C(C[C@@H](C)N(C)C)(c1ccccc1)c1ccccc1 | -7.7%[157 µM] | / | / | / | / | /
CCOC(=O)c1cc(-c2ccco2)nc2c1c(C)nn2CCC#N | -5.3% | -2.7% | 14.6 | -4.3 | 3.98µM* | -1.4%
CC1(O)C(=O)C=C2C=C(CCCCOCc3ccccc3)OC=C2C1=O (stereo not drawn) | / | -4.8%[12.9 µM] | / | / | / | /
CCOc1ccc(NC(=O)COC(=O)Cn2cnc3ccccc32)cc1 | 4.4% | / | / | / | / | /
O=C(Nc1cccnc1)c1ccc(Cl)c(S(=O)(=O)N2CCCCCC2)c1 | 0.7% | 1.6% | 20.8* | 54.8 | 2.1% | 3.5%
C[C@@H]1Cc2c(Cl)cc(C(=O)N[C@H](Cc3ccccc3)C(=O)O)c(O)c2C(=O)O1 | / | -5.1% | -3.5 | -6.0 | / | /
CC(C)(C)C(=O)O/N=C(\N)COc1cccc(Cl)c1 | -15.4% | -0.3% | 44.0* | 99.4* | 9.4% | -1.7%
CCOc1ccc(NC(=O)Nc2ccc3nccnc3c2)cc1 | 1.7% | -14.0% | 4.0 | 29.0 | -1.8% | 4.2%
COc1ccc(OC)c(/C=C/C(=O)c2ccc3c(c2)OCCO3)c1 | -3.7% | -4.2% | 25.2* | 26.2* | -2.0% | -9.2%
